Bioassay records as filed in PubChem.
Mtb FBA inh: Mtb fructose-bisphosphate aldolase inhibition; purified M. tuberculosis FBA, fluorescence read-out; AID 588726; inhibition, % at 1 µM; hit rate 2.3% among 360,000; P9WQA3; in the data active means inhibition above about 27%;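 further: 0% = vehicle and 100% = reference inhibitor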
Target sequence (P9WQA3 whole entry, looked up): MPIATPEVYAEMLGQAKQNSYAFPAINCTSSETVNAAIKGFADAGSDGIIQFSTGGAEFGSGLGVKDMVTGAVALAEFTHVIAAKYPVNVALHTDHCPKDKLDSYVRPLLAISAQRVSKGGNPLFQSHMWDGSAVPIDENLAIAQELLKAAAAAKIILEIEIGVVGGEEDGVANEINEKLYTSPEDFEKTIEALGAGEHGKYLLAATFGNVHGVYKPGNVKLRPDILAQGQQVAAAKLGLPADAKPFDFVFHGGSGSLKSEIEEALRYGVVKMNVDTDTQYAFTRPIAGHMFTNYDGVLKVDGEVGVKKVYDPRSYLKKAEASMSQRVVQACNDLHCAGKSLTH
Mtb hypoxia inh: Mtb hypoxia fluorescent reporter inhibition. M. tuberculosis hypoxia-regulated fluorescent reporter, fluorescence. fluorescence inhibition, % (concentration not given with the values). hit rate 0.1% among 300,000. AID 1159583; in the data active means fluorescence inhibition mostly above about 23%, no sharp cut-off; inactive means mostly below about 17%
FadD28 FP inh: M. tuberculosis FadD28 bisubstrate binding inhibition. hit rate 0.22% among 360,000. inhibition, % at 12.5 µM. FadD28 bisubstrate probe binding, fluorescence polarization. AID 588549; in the data active means inhibition above about 8.5%, passing the limit was not always enough; inconclusive means no clear call, values can overlap the other calls
GDH-TPI inh: GDH-TPI coupled enzyme inhibition counter-screen | hit rate 1.2% among 360,000 | GDH-TPI coupled enzyme counterscreen, NADH absorbance | inhibition, % at 4.8 µM; in the data active means inhibition above about 30%;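 further: 0% = DMSO wells and 100% = wells lacking the enzyme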
BioA inh: blocks M. tuberculosis BioA enzyme activity. purified M. tuberculosis BioA enzyme, plate reader. inhibition, % at 9.99 µM. hit rate 0.096% among 360,000. AID 602481; in the data active means inhibition above about 40%; inconclusive means no clear call, values can overlap the other calls
* hit, by the source's call; ? = inconclusive; nt = no result given; + = active, no number. Sampled rows, rich in hits. Any-hit rate of the full collection: about 2.9%.

SMILES	Mtb FBA inh	Mtb hypoxia inh	FadD28 FP inh	GDH-TPI inh	BioA inh
COc1cc(/C=N/NC(=O)C(=O)NCc2ccco2)cc(Br)c1O	-2.4	nt	-0.9	54.4*	nt
Cc1cc(C(=O)NN=Cc2ccccn2)n[nH]1	nt	2.0	nt	nt	nt
COc1ccc(/C=N/NC(=O)c2ccc(NS(=O)(=O)c3cccs3)cc2)cc1	0.0	nt	-3.7	50.9*	0.0
CCN1C(=NCCc2cccnc2)NC(c2ccccc2)C(C(=O)OC)C1C (stereo not given)	nt	7.3	nt	nt	nt
CC1(C)CC(=O)C=C(/C=C/c2ccccc2)C1	4.1	nt	-1.3	48.7*	-0.6
COc1cc2c(cc1OC)-c1cc(Nc3ccc(F)cc3)nc(=O)n1CC2	0.5	8.5	-4.6	15.8	nt
CCOC(=O)c1ccc(N)cc1	-0.9	7.4	-1.4	-0.5	-0.6
CCn1c(SCC(=O)O)nnc1-c1cc2c(C)nn(-c3ccccc3)c2s1	3.5	2.4	-6.5	14.0	0.9
CC(=O)Nc1ccc2c(COC(=O)[C@@H](NS(=O)(=O)c3ccc(C)cc3)C(C)C)cc(=O)oc2c1	+	-1.7	-3.8	22.8	-0.2
C[C@H](CO)N1C[C@H](C)[C@H](CN(C)C(=O)CCC(F)(F)F)OCCCC[C@H](C)Oc2ccc(NS(=O)(=O)c3cccs3)cc2C1=O	nt	nt	nt	nt	-5.0
CCCNC(=O)C[C@@H]1CC[C@H]2[C@@H](COc3ccc(NC(=O)c4cc(C)on4)cc3C(=O)N2C)O1	nt	nt	nt	nt	-3.5
COc1cc(/C=N/NC(=O)c2ccc3c(c2)OCCO3)c(Br)c(Br)c1O	-1.3	nt	2.0	36.5*	-1.8
Cc1c(/C=N/NC(=O)C(NC(=O)c2ccc3c(c2)OCO3)C(C)C)c2ccccc2n1C (stereo not given)	2.2	nt	-0.8	37.9*	nt
CCN1CCN(Cc2c(O)ccc3c(=O)c(-c4ccccc4OC)coc23)CC1	118.8*	9.3	0.2	28.3	nt
C[C@H](CO)N1C[C@H](C)[C@@H](CN(C)C(=O)Nc2ccc(F)cc2)Oc2c(NS(=O)(=O)c3ccc(F)cc3)cccc2C1=O	nt	nt	nt	nt	-1.8
CC(=NNC(=O)c1ccncc1)c1ccc(O)cc1O	-1.0	11.3	-1.1	41.4*	-2.0
CNC(=O)C[C@H]1CC[C@@H]2[C@H](COc3ccc(NC(=O)c4ccc(C(F)(F)F)cc4)cc3C(=O)N2C)O1	nt	nt	nt	nt	2.4
Cc1c(C(=O)/C=C/N(C)C)nnn1-c1ccc(Cl)cc1Cl	-3.2	-0.7	1.7	32.7*	nt
O=C(CCl)Nc1cccc(Oc2ccccc2)c1	-5.2	12.8	-6.6	-6.1	1.4
COc1cccc(C=Nc2cccc3c(=O)[nH][nH]c(=O)c23)c1O	6.4	10.1	-0.7	1.3	nt
Cc1noc(C)c1S(=O)(=O)N1CCCC(C(=O)NCCC2=CCCCC2)C1 (stereo not given)	5.8	nt	0.7	3.5	-0.2
Cc1cc(=O)oc2c3c(cc(OCC(=O)NCc4ccccc4)c12)OC(C)(C)CC3	150.2*	nt	-1.2	27.4	0.4
Cc1cc(=O)oc2cc(OCC(O)CN3CCc4ccccc4C3)ccc12 (stereo not given)	49.8*	nt	-2.2	13.7	-0.3
CCN(CC)Cc1c(O)ccc2c(=O)c(-c3ccc4c(c3)OCCO4)coc12	22.5	2.1	-0.1	31.2*	-0.3
COc1ccc(-c2cc3ccc(OCc4nn[nH]n4)cc3oc2=O)cc1OC	10.7	16.4	-6.0	42.2*	9.3
SMILES	Mtb FBA inh	Mtb hypoxia inh	FadD28 FP inh	GDH-TPI inh	BioA inh
CCOC(=O)C(=CNc1ccc2c(c1)CCN2C(C)=O)C(=O)OCC	-3.0	8.9	-2.8	34.6*	1.4
CCOC1OC(C(=O)O)=CC(c2csc3ccccc23)C1CCCO (stereo not given)	nt	7.1	nt	nt	nt
Cc1c(N2C(=O)CS/C2=N\N=C\c2ccccc2O)c(=O)n(-c2ccccc2)n1C	-0.9	nt	-0.2	31.6*	-0.4
CC1(C)Cc2nc(Cl)c(C#N)cc2CO1	-0.1	11.0	1.3	-0.6	-1.2
C=C(C)Cn1c2ccc(NC(=O)CCc3cccnc3)cc2c(=O)n1C	+	nt	-0.3	12.9	28.3
CCCNC(=O)N(C)C[C@H]1Oc2cc(-c3ccncc3)ccc2S(=O)(=O)N([C@@H](C)CO)C[C@H]1C	nt	nt	nt	nt	1.2
CN(C(=O)CN1C(=O)S/C(=C\c2ccc(F)cc2)C1=O)C1CCS(=O)(=O)C1 (stereo not given)	-1.7	-4.0	-1.9	28.8	0.7
CNC[C@@H]1OCCCC[C@H](C)Oc2ccc(NS(C)(=O)=O)cc2C(=O)N([C@@H](C)CO)C[C@@H]1C	nt	nt	nt	nt	-2.1
Cc1ccc2[nH]c3c(=O)n(CCCN4CCOCC4)cnc3c2c1	12.7	3.5	-2.0	8.2	-1.0
Cc1ccccc1C1=C/C(=C(\SS/C(C(=O)c2ccc(OCC(=O)O)c(Cl)c2Cl)=C2\C=C(c3ccccc3C)SS2)C(=O)c2ccc(OCC(=O)O)c(Cl)c2Cl)SS1	-1.8	nt	73.3*	-7.8	nt
N#Cc1c(-c2ccc(Cl)cc2)c2c([nH]c1=O)-c1ccccc1OC2	183.8*	-10.2	-0.6	21.1	0.0
O=C(/C=C\c1cccs1)c1c(O)ccc2ccc(=O)oc12	-7.4	15.1	-3.8	35.7*	-0.6
CC(C)COC(=O)N(C)C[C@@H]1OCc2ccccc2-c2ccccc2C(=O)N([C@@H](C)CO)C[C@H]1C	nt	nt	nt	nt	0.6
Cc1ccc(-c2n[nH]c(=S)n2Cc2ccccc2)cc1	7.1	2.2	-1.3	-6.1	0.7
CC(C)Cn1cc(C(=O)N2CCC(C)CC2)c2c3ccccc3n(C)c2c1=O	25.8	0.9	0.7	9.0	nt
Cc1ccsc1/C=N/NC(=O)c1nnn(-c2nonc2N)c1CN(C)c1ccccc1	2.5	nt	-7.3	37.0*	-0.1
Cc1ccc(S(=O)(=O)N(C)C[C@@H]2OCCCC[C@H](C)Oc3ccc(NS(=O)(=O)c4ccc(F)cc4)cc3C(=O)N([C@H](C)CO)C[C@@H]2C)cc1	nt	nt	nt	nt	-2.3
O=C(O)c1cc(NN=Cc2ccc(N3CCOCC3)s2)ccc1Cl	nt	11.8	nt	nt	nt
Cc1ccc(CNc2oc(-c3cccs3)nc2C#N)cc1	+	20.6	2.4	7.4	1.3
CCCN(C)C[C@H]1OCCCC[C@@H](C)Oc2ccc(NC(=O)NC3CCCCC3)cc2C(=O)N([C@@H](C)CO)C[C@H]1C	nt	nt	nt	nt	-0.8
CN(C)C(=O)c1ccc(N=Nc2c(O)c3ccccc3[nH]c2=O)cc1	-15.4	23.2	0.5	15.3	0.2
CCc1cccc2c(C(=O)COC(=O)c3ccc(O)cc3)c[nH]c12	-1.4	-7.0	34.0*	0.0	0.0
Cc1ccc(S(=O)(=O)Nc2ccc3c(c2)C(=O)N([C@@H](C)CO)C[C@@H](C)[C@@H](CN(C)C(=O)c2ccncc2)OCCCC[C@@H](C)O3)cc1	nt	nt	nt	nt	1.7
CC(C)C(=O)N1N=C(c2ccc(NS(C)(=O)=O)cc2)CC1c1cccs1 (stereo not given)	+	3.6	-1.7	28.5	-1.1
Cc1cc(=O)oc2c3c(cc(OCC(=O)Nc4ccc(CCO)cc4)c12)OC(C)(C)CC3	156.5*	nt	-8.5	21.6	0.0
COc1ccc(C2=CC(=O)C[C@H](c3ccc(OC)c(OC)c3)C2)cc1	-3.1	nt	-2.2	30.2	20.8
O=C(N/N=C/C(Br)=C/c1ccccc1)C(O)c1ccccc1 (stereo not given)	-0.3	nt	-2.6	43.5*	2.0
COc1ccc(C(=O)COc2ccc3ccc(=O)oc3c2)cc1	12.3	9.9	-1.1	16.9	4.0
CCCCc1cc(=O)oc2cc(OCC(=O)NCC3CCC(C(=O)O)CC3)ccc12 (stereo not given)	21.4	nt	0.0	10.8	-1.3
